According to PubChem BioAssay AID1159580 (chemical genetic matrix, 2015):
“And” between values parts separate entries of the source, which are not always exact repeats. Identical values can stand only once. About 2,000 (36%) of roughly 5,500 compounds were called active. Not shown: some 18% with an inconclusive outcome. Cut-off read from the data, not from the text of the source: active = normalized growth mostly below about 0.91 (no sharp cut-off); inconclusive = no clear call, values can overlap the other calls; inactive = mostly above about 0.92. This is one part of the list.

Assay: chemical genetic growth profiling, strain panel (AID 1159580);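 note: tested at 20 µM; growth read once vehicle control cultures reached saturation at 30 °C; 1 = growth at the plate median or of vehicle wells; lower values mean less growth of the strain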
Conditions: S. cerevisiae deletion strains, growth OD

Measured: normalized growth

COc1ccc(C2C(=O)c3ccccc3C2=O)cc1
inactive: locus YAL013W, strain DEP1, active compounds read low 0.997 | locus YAL021C, strain ccr4, active compounds read low 1.01 | locus YAL026C, strain drs2, active compounds read low 0.983 | locus YAL030W, strain snc1, active compounds read low 1 | locus YBL061C, strain skt5, active compounds read low 1.01 | locus YBR009C, strain hhf1, active compounds read low 0.998 | locus YBR021W, strain FUR4, active compounds read low 1.01 | locus YBR023C, strain chs3, active compounds read low 1.01 | locus YBR171W, strain sec66, active compounds read low 0.978 | locus YBR229C, strain ROT2, active compounds read low 1 | locus YBR231C, strain swc5, active compounds read low 1.02 | locus YBR279W, strain paf1, active compounds read low 1.01 | locus YCL011C, strain gbp2, active compounds read low 0.979 | locus YCL016C, strain dcc1, active compounds read low 1.03 | locus YCL029C, strain bik1, active compounds read low 0.983 | locus YCL069W, strain vba3, active compounds read low 0.986 | locus YCR088W, strain abp1, active compounds read low 0.999 | locus YDL005C, strain med2, active compounds read low 1.02 | locus YDL035C, strain GPR1, active compounds read low 1.01 | locus YDL040C, strain nat1, active compounds read low 1.02 | locus YDL074C, strain BRE1, active compounds read low 0.994 | locus YDL101C, strain DUN1, active compounds read low 1 | locus YDL185W, strain tfp1, active compounds read low 0.921 | locus YDL192W, strain arf1, active compounds read low 0.988 | locus YDR001C, strain nth1, active compounds read low 0.964 | locus YDR069C, strain doa4, active compounds read low 1.01 | locus YDR101C, strain arx1, active compounds read low 1.03 | locus YDR137W, strain rgp1, active compounds read low 0.978 | locus YDR150W, strain NUM1, active compounds read low 0.988 | locus YDR159W, strain sac3, active compounds read low 1.01 | locus YDR162C, strain NBP2, active compounds read low 1.02 | locus YDR195W, strain ref2 1.09 | locus YDR297W, strain sur2, active compounds read low 0.993 | locus YDR318W, strain mcm21, active compounds read low 0.993 | locus YDR334W, strain swr1, active compounds read low 0.983 | locus YDR335W, strain msn5, active compounds read low 1.02 | locus YDR388W, active compounds read low 1.01 | locus YDR392W, strain spt3, active compounds read low 1.02 | locus YDR502C, strain sam2, active compounds read low 0.998 | locus YEL003W, strain gim4, active compounds read low 0.993 | locus YEL037C, strain rad23, active compounds read low 0.994 | locus YEL061C, strain CIN8 (second series), active compounds read low 0.975 | locus YEL061C, strain CIN8, active compounds read low 0.98 | locus YER015W, strain faa2, active compounds read low 1.01 | locus YER016W, strain bim1, active compounds read low 0.995 | locus YER110C, active compounds read low 0.985 | locus YER111C, strain swi4, active compounds read low 0.994 | locus YER155C, strain BEM2 (second series), active compounds read low 0.993 | locus YER155C, strain BEM2, active compounds read low 0.998 | locus YER167W, strain BCK2, active compounds read low 1 | locus YFR010W, strain ubp6, active compounds read low 1.02 | locus YGL078C, strain dbp3, active compounds read low 0.99 | locus YGL086W, strain mad1, active compounds read low 1.01 | locus YGL167C, strain pmr1, active compounds read low 1 | locus YGL173C, strain kem1, active compounds read low 1.02 | locus YGL227W, strain vid30, active compounds read low 0.974 | locus YGL240W, strain doc1, active compounds read low 1.02 | locus YGL248W, strain PDE1, active compounds read low 1 | locus YGL253W, strain hxk2, active compounds read low 1.01 | locus YGR078C, strain PAC10, active compounds read low 0.998 | locus YGR135W, strain pre9, active compounds read low 0.963 | locus YGR252W, strain gcn5, active compounds read low 0.956 | locus YHR013C, strain ard1, active compounds read low 1.02 | locus YHR027C, strain rpn1, active compounds read low 1.01 | locus YHR030C, strain SLT2, active compounds read low 0.977 and 0.898 | locus YHR079C, strain IRE1 (second series), active compounds read low 0.991 | locus YHR079C, strain IRE1, active compounds read low 0.857 | locus YHR094C, strain hxt1, active compounds read low 0.999 | locus YHR129C, strain ARP1, active compounds read low 1.01 | locus YHR142W, strain chs7, active compounds read low 1.02 | locus YHR200W, strain rpn10, active compounds read low 0.995 | locus YIL066C, strain RNR3, active compounds read low 0.996 | locus YIL073C, strain SPO22, active compounds read low 0.977 | locus YIL125W, strain kgd1, active compounds read low 0.997 | locus YIR030C, strain dcg1, active compounds read low 0.987 | locus YJL092W, strain hpr5, active compounds read low 0.969 | locus YJL095W, strain BCK1 (second series), active compounds read low 0.981 | locus YJL095W, strain BCK1, active compounds read low 1 and 0.908 | locus YJL115W, strain asf1, active compounds read low 0.998 | locus YJL129C, strain trk1, active compounds read low 1.02 | locus YJL134W, strain LCB3, active compounds read low 1 | locus YJL154C, strain vps35, active compounds read low 0.99 | locus YJL164C, strain tpk1, active compounds read low 0.999 | locus YJL166W, strain qcr8, active compounds read low 1.01 | locus YJL168C, strain set2, active compounds read low 1.02 | locus YJL187C, strain SWE1 (second series), active compounds read low 0.998 | locus YJR043C, strain POL32, active compounds read low 1
